# Test results: ChEMBL document CHEMBL4513146, “CO-ADD screening of Karazin Kharkiv National University (Ukraine) compounds”
# Results with a measured potency or affinity are listed apart.
# How the values were obtained:
# Klebsiella pneumoniae = conditions: Concentration 32 ug.mL-1;; ASSAY_TEST Inhibition of Bacterial Growth; detection method Absorption (OD600); MEDIA CAMHB; plate type 384well; NBS; CORNING #3640; time 18 hr
# Candida albicans = conditions: Concentration 32 ug.mL-1; ASSAY_TEST Inhibition of Fungal Growth; detection method Absorption (OD530)
# Cryptococcus neoformans = conditions: Concentration 32 ug.mL-1; ASSAY_TEST Inhibition of Fungal Growth; detection method Resazurin; Absorption (OD600-OD570); plate type 384well; NBS; CORNING #3640
Structure (SMILES),Inhibition (Klebsiella pneumoniae),Inhibition (Candida albicans),Inhibition (Cryptococcus neoformans)
CCOC(=O)c1ccc(NC(=O)Cn2nc3c(SC4CCCCC4)nccn3c2=O)cc1,11.88%,-1.98%,-30.92%
Cc1oc(-c2ccc(OC(C)C)cc2)nc1CSc1nc2ccccc2n2c(C(C)C)nnc12,-1.3%,23.86%,-18.35%
O=C(Cn1nc2c(N3CCOCC3)nccn2c1=O)NCc1cccc(C(F)(F)F)c1,8.39%,5.12%,-4.87%
CC(=O)c1ccc(NC(=O)Cn2nc3ccc(-c4ccc(C)c(C)c4)nn3c2=O)cc1,0%,0.28%,-8.82%
CCC(Sc1nnc2c(=O)n(-c3cccc(OC)c3)ccn12)C(=O)Nc1cc(OC)cc(OC)c1 (stereo not given),9.6%,-0.37%,-13.16%
COc1ccc(-c2cc3c4nnc(SCC(=O)Nc5cc(Cl)ccc5C)n4ccn3n2)cc1,0.68%,28.62%,-34.55%
CCCCn1c(=O)c2sccc2n2c(=O)n(CC(=O)N3CCCC(C(=O)OCC)C3)nc12 (stereo not given),-2.03%,-3.31%,-9.46%
Cc1cccc(Cn2nc3c(=O)n(-c4cccc(Cl)c4C)ccn3c2=O)c1,-2.16%,8.37%,-8.02%
CC(C)NC(=O)Cn1nc2n(Cc3ccco3)c(=O)c3sccc3n2c1=O,9.3%,0.87%,-5.24%
CCOc1ccc(-n2ccn3c(SCC(=O)Nc4cc(OC)cc(OC)c4)nnc3c2=O)cc1,3.96%,2.98%,-7.81%
